# Experimental data from PubChem BioAssay (NCATS).
# Inconclusive results are not listed. Where a call stands in place of a potency, no number is given. Activity calls are given as the source filed them. The call rests on the fitted dose curve; in most records, active means well fitted cell-killing curve with a large enough effect; inconclusive means small, poorly fitted or top-dose-only effect, or effect the other way; inactive means no such curve, though single readings can be large or run the other way.
# Assay: Quantitative High-Throughput drug screen in 47 multiple myeloma cell lines against the NCATS MIPE library collection: Karpas620_DSMZ cell viability assay (AID 1918959); further: nearly all actives have a fitted effect of over 30% in size
# Conditions: Karpas620 myeloma viability, CellTiter-Glo ATP luminescence, 48 h; series mostly up to 45.8 µM
# Summary of the method: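 CellTiter-Glo luminescence (ATP) after 48 h compound exposure, 37C/5% CO2; 500 cells/well; MIPE 4.0 approved/investigational drugs pinned in; DMSO = 100%, media only = 0% viability.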
# Potency means the concentration at half of the fitted maximal effect.
row,SMILES,Potency
1,Cc1cc(CS(=O)(=O)c2ccccc2)cc(OCc2ccc(CN3CCC[C@H]3CO)cc2)c1,14.8 µM (active)
2,CO[C@H]1/C=C\O[C@@]2(C)Oc3c(C)c(O)c4c(O)c(c(C=NN5CCN(C6CCCC6)CC5)c(O)c4c3C2=O)NC(=O)C(C)=CC=C[C@H](C)[C@H](O)[C@@H](C)[C@@H](O)[C@@H](C)[C@H](OC(C)=O)[C@H]1C,0.264 µM (active)
3,CC(C)(CO)[C@@H](O)C(=O)NCCC(=O)O,inactive
4,CC1(C)[C@H]2CC[C@]3(C)[C@@H](C(=O)C=C4[C@@H]5C[C@@](C)(C(=O)O)CC[C@]5(C)CC[C@]43C)[C@@]2(C)CC[C@@H]1O,inactive
5,COc1nccc(-c2c(-c3ccc(F)cc3)ncn2C2CCNCC2)n1,inactive
6,COc1cc(CNC(=O)CCCCC=CC(C)C)ccc1O,inactive
7,CCN(CC)CCCCNc1nc2cc(Cl)c(Cl)cc2nc1-c1ccc(-c2cccs2)s1,9.35 µM (active)
8,CN1[C@H]2CC[C@H]1CC(OC(=O)c1c[nH]c3ccccc13)C2 (some centres not stated),inactive
9,CCCCOCCOc1nc(-c2ccc(C(=O)O)c(F)c2)sc1C,inactive
10,CN(C)CC[C@H](CSc1ccccc1)Nc1ccc(S(=O)(=O)NC(=O)c2ccc(N3CCN(Cc4ccccc4-c4ccc(Cl)cc4)CC3)cc2)cc1[N+](=O)[O-],0.0662 µM (active)
11,CC[C@H](CC#N)OC(=O)N[C@@H](C)c1cccc(NC(=O)Nc2ccc(-c3cnco3)c(OC)c2)c1,18.7 µM (active)
12,COc1cc(C=CC(=O)O)ccc1O,inactive
13,CN[C@@H](C)[C@H]1[C@H](O)C[C@@]2(C)[C@@H]3CC[C@H]4C(C)(C)[C@@H](NC)CC[C@@]45C[C@@]35CC[C@]12C,inactive
14,O=C1Nc2ccc(I)cc2C1=Cc1cc(Br)c(O)c(Br)c1,14.8 µM (active)
15,NC1(C(=O)N[C@@H](CCO)c2ccc(Cl)cc2)CCN(c2ncnc3[nH]ccc23)CC1,2.64 µM (active)
16,Cc1cn([C@@H]2C[C@@H](O)[C@H](CO)O2)c(=O)[nH]c1=O,inactive
17,CC1=C(C(=O)Nc2cc3cn[nH]c3cc2F)C(c2ccc(C(F)(F)F)cc2)CC(=O)N1 (configuration not stated),inactive
18,CC(=O)NCCC(=O)N[C@@H](CCC(N)=O)C(=O)N[C@@H](CO)C(=O)N[C@@H](CCC(N)=O)C(=O)N[C@@H](CCC(N)=O)C(=O)N[C@H](C(=O)N[C@@H](Cc1ccccc1)C(=O)N[C@]1(C)CCCCCCC=CCCC[C@@](C)(C(=O)N[C@@H](CCC(N)=O)C(=O)N[C@@H](CC(N)=O)C(N)=O)NC(=O)[C@H](CC(C)C)NC(=O)[C@H](CC(C)C)NC(=O)[C@@H](CCCNC(=N)N)NC(=O)[C@H](Cc2c[nH]c3ccccc23)NC(=O)[C@H](CC(C)C)NC(=O)[C@H](CC(N)=O)NC1=O)[C@H](C)O,inactive
19,CS(=O)(=O)c1ccc(C2=C(c3ccccc3)C(=O)OC2)cc1,inactive
20,CCC(c1ccc(O)cc1)C(CC)c1ccc(O)cc1 (configuration not stated),inactive
21,CN[C@@H]1[C@@H](O)[C@@H](O[C@@H]2[C@@H](O)[C@H](O[C@H]3O[C@H](CN)[C@@H](O)[C@H](O)[C@@H]3O)[C@@H](N)C[C@@H]2NC(=O)[C@@H](O)CN)OC[C@]1(C)O,inactive
22,CN1CC(=O)N2C(Cc3c([nH]c4ccccc34)[C@H]2c2ccc3c(c2)OCO3)C1=O (some centres not stated),inactive
23,CCCCC(C)(C)[C@H](O)C=C[C@H]1[C@H](O)CC(=O)[C@H]1CC=CCCCC(=O)O,inactive
24,COc1ccc(Cn2ccc3ccc(C(=O)NO)cc32)cc1,inactive
25,Cc1ccccc1C(=O)c1ccc(Nc2ccc(Br)cc2N)cc1Cl,4.69 µM (active)
26,CC(C)(O)CC(=O)NCCn1ccc2ncnc(Nc3ccc(Oc4cccc(C(F)(F)F)c4)c(Cl)c3)c21,5.9 µM (active)
27,CN1c2ccccc2C(=O)N2CCc3c([nH]c4ccccc34)C21 (configuration not stated),inactive
